Values joined by “and” are separate entries in the source; they are usually repeats but may differ in a detail not shown here. Identical values can stand only once. Values without a mark were called inactive. Active and inactive are the calls of the source.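 The calls were made as follows, unless noted: active = thallium flux through the channel raised or lowered by more than 3 SD from vehicle-only wells, actives on both sides; inactive = the rest.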

The target in assay [1] is NAD(+) hydrolase SARM1 (Homo sapiens) (UniProt Q6SZW1). Nature of the assay: blocking NAD cleavage by SARM1 SAM-TIR – cell lysate, NAD-Glo luminescence (AID 1508614;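 active = compound whose remaining NAD level is above about 45 nM, limit read from the data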;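 also: higher remaining NAD means stronger inhibition of SARM1 NADase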). The note with it: SAM-TIR HEK293T lysate NADase, at 1 µM, stronger effect = higher value.
In assay [2] the target is Mitogen-activated protein kinase 7 (Homo sapiens) (UniProt Q13164). Nature of the assay: Gal4-ERK5 driven luciferase induction – cell-based, HTS, primary screen (AID 1508626;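 active = luciferase signal above three times the same-plate solvent-only control wells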;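 also: luciferase driven by Gal4-ERK5 fusion binding five Gal4 sites before minimal TATA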). The note with it: HeLa Gal4-ERK5 transactivation, 18 h, at 5 µM, stronger effect = higher value.
The nature of assay [3]: galactose survival enhancers in mitochondrial complex I cybrids – cell-based, galactose medium, ATP luminescence, primary screen (AID 1645843;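 active = z-score of at least 1.8 in each of two replicates, scored against plate mean and spread of sample wells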;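 also: positive z means more ATP and so rescue of galactose-driven cybrid death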). The note with it: complex I mutant cybrid cells, 72 h, stronger effect = higher value.
For assay [4], the system named is F380Y. Nature of the assay: BK channel mutant inhibitors and activators – cell-based, U2OS BacMam, thallium flux, beta subunits, selectivity assay, profiling panel (AID 1259406).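 Also: initial slope of Thallos dye fluorescence rise after thallium is added; log ratio against the mean of 0.3% DMSO vehicle wells on the same plate.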 The note with it: U2OS BacMam BK variants, at 30 µM.
The test system of assay [5] is F380Y/beta1. The assay is described as above. The note with it: U2OS BacMam BK variants, at 30 µM.

Sequence of NAD(+) hydrolase SARM1 (Homo sapiens) (Q6SZW1 whole entry, looked up, the tested form may be a part): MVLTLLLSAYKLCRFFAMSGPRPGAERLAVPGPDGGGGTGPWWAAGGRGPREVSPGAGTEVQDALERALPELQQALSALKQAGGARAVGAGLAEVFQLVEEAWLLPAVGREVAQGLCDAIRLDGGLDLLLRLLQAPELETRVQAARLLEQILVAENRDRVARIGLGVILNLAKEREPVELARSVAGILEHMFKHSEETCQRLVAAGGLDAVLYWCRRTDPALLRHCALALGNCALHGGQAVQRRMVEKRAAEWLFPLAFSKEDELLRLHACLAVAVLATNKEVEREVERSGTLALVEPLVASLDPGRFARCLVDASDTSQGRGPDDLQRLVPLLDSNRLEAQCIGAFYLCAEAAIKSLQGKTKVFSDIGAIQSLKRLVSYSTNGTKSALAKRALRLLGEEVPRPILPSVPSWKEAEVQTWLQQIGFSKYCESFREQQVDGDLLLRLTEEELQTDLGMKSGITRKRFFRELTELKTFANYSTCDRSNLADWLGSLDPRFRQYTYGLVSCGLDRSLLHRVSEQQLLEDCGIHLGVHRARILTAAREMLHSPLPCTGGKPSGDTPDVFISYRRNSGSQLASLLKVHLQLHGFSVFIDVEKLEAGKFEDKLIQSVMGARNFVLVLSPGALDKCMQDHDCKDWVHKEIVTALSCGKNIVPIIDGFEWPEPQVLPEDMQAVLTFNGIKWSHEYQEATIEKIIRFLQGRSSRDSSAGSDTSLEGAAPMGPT
Sequence of Mitogen-activated protein kinase 7 (Homo sapiens) (Q13164 whole entry, looked up, the tested form may be a part): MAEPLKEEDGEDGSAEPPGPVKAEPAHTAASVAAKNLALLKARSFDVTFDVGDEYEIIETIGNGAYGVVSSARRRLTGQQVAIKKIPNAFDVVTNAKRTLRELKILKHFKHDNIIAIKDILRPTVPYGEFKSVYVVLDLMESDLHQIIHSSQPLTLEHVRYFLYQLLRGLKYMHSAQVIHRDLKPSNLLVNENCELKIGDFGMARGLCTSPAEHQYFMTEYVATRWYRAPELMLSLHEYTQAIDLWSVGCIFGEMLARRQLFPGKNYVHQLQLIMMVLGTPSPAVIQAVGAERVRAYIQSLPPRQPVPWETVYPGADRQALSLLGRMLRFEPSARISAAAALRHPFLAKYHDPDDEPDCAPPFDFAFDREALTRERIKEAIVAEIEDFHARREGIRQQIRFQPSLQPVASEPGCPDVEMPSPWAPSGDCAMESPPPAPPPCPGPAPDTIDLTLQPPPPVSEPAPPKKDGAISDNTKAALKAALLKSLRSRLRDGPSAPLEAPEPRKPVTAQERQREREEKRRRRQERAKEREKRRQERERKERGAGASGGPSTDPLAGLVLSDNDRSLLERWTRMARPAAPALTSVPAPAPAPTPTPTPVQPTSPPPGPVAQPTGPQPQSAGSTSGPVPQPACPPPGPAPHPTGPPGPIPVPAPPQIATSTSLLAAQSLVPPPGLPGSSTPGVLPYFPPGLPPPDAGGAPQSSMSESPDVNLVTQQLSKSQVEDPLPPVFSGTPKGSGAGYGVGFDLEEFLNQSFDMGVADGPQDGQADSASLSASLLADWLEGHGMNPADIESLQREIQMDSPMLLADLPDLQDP

For the compound `COc1cc2nc(N3CCN(C(=O)C4COc5ccccc5O4)CC3)nc(N)c2cc1OC` (stereo unspecified), in assay [1], the remaining NAD was 10 nM. Also, the luciferase signal in assay [2] is 32 AU. In addition, in assay [3], the z-score is -0.385 and -0.73 and 0.525. The results for the log fold change Tl+ flux in assay [4] and in assay [5] were -0.351 (active) and -0.143 (active), respectively.

As to `COc1ccccc1N1CCN(CC(O)COc2cccc3ccccc23)CC1` (stereo unspecified), the remaining NAD in assay [1] was 10 nM. Moreover, the figures for the log fold change Tl+ flux in assay [4] and in assay [5] were -0.03 and -0.0336, respectively.

Take `COc1cc2c(cc1OC)C(=O)C(CC1CCN(Cc3ccccc3)CC1)C2` (stereo unspecified): in assay [1], the remaining NAD is 10 nM. In addition, the luciferase signal in assay [2] is 32 AU. Further, the z-score in assay [3] was -0.225. The log fold change Tl+ flux was 0.0206 in assay [4] and -0.0145 in assay [5].

With `C#C[C@]1(O)CC[C@H]2[C@@H]3CCc4cc(OC)ccc4[C@H]3CC[C@@]21C`, the remaining NAD in assay [1] was 10 nM. Moreover, in assay [2], the luciferase signal is 80 AU. In addition, the log fold change Tl+ flux in assay [4] was -0.0454; in assay [5], -0.0068.

`Clc1ccc2nsnc2c1NC1=NCCN1`: the log fold change Tl+ flux in assay [4] was -0.038; in assay [5] it was -0.0369.

In the case of `CN(C)CC[C@@H](c1ccc(Cl)cc1)c1ccccn1`, the remaining NAD in assay [1] was 10 nM. Moreover, the luciferase signal in assay [2] was 40 AU. Further, in assay [3], the z-score was -0.155. Further, the values for the log fold change Tl+ flux in assay [4] and in assay [5] were 0.112 (active) and 0.0236, respectively.

Turning to `Cc1ccsc1C(=CCCN1CCC[C@@H](C(=O)O)C1)c1sccc1C`, the log fold change Tl+ flux in assay [4] was 0.0491; in assay [5] it was 0.0426.

On to `Nc1nnc(-c2cccc(Cl)c2Cl)c(N)n1`, for which the remaining NAD in assay [1] was 10 nM. Besides, the luciferase signal in assay [2] is 44 AU. Besides, the z-score in assay [3] is 0.675 and 0.31 and 0.775. For the same compound, the log fold change Tl+ flux in assay [4] was -0.00765; in assay [5] it was -0.046.

On to `COc1ccc(C2CNC(=O)C2)cc1OC1CCCC1` (stereo unspecified), for which, in assay [1], the remaining NAD is 10 nM. Also, in assay [2], the luciferase signal is 72 AU. Moreover, the log fold change Tl+ flux in assay [4] was -0.0147; in assay [5], -0.0167.

As for `CC(=O)NS(=O)(=O)c1ccc(N)cc1`, in assay [1], the remaining NAD is 10 nM. Moreover, the luciferase signal in assay [2] is 64 AU. Also, the z-score in assay [3] is -0.2. Besides, the results for the log fold change Tl+ flux in assay [4] and in assay [5] were -0.0156 and 0.00907, respectively.

On to `CC(C)[C@H](N)C(=O)OCCOCn1cnc2c(=O)[nH]c(N)nc21`, for which the remaining NAD in assay [1] was 10 nM. For the same compound, in assay [2], the luciferase signal was 32 AU. The z-score in assay [3] is 0.625. The values for the log fold change Tl+ flux in assay [4] and in assay [5] were -0.0232 and -0.0206, respectively.

Consider `C[C@@H]1C[C@H]2[C@@H]3C[C@H](F)C4=CC(=O)C(Cl)=C[C@]4(C)[C@@]3(F)[C@@H](O)C[C@]2(C)[C@@]1(O)C(=O)CO`, for which the values for the log fold change Tl+ flux in assay [4] and in assay [5] were 0.0685 and 0.0734, respectively.

For the compound `O=C1[C@H]2CCCC[C@H]2C(=O)N1CCCCN1CCN(c2nsc3ccccc23)CC1`, the log fold change Tl+ flux is 0.0537 in assay [4] and 0.0543 in assay [5].

Turning to `CC(C)(C)NC(=O)[C@@H]1CN(Cc2cccnc2)CCN1C[C@@H](O)C[C@@H](Cc1ccccc1)C(=O)N[C@H]1c2ccccc2C[C@H]1O`, the values for the log fold change Tl+ flux in assay [4] and in assay [5] were -0.012 and -0.0545, respectively.

For `O=C1CC2(CCCC2)CC(=O)N1CCCCN1CCN(c2ncccn2)CC1`, in assay [1], the remaining NAD was 10 nM. In addition, the luciferase signal in assay [2] was 112 AU. For the same compound, the log fold change Tl+ flux in assay [4] is 0.0254; in assay [5], 0.0242.

With `COc1cc2nc(N3CCN(C(=O)C4CCCO4)CC3)nc(N)c2cc1OC` (stereo unspecified), the remaining NAD in assay [1] was 10 nM. Moreover, the luciferase signal in assay [2] was 64 AU. Also, the log fold change Tl+ flux in assay [4] was 0.0434; in assay [5], -0.102.

As to `CC(C)NCC(O)COc1ccc(CCOCC2CC2)cc1` (stereo unspecified), in assay [1], the remaining NAD is 10 nM. Further, the log fold change Tl+ flux is -0.00418 in assay [4] and 0.0244 in assay [5].

As to `CCCOc1ccc(C(=O)OCCN(CC)CC)cc1N`, the remaining NAD in assay [1] is 10 nM. In assay [2], the luciferase signal is 212 AU. For the same compound, the z-score in assay [3] is 0.735 and 0.01. Also, the log fold change Tl+ flux is 0.0362 in assay [4] and -0.0262 in assay [5].

Turning to `CN1CCC(=C2c3ccccc3C=Cc3ccccc32)CC1`, the remaining NAD in assay [1] was 10 nM. Also, the luciferase signal in assay [2] is 20 AU. For the same compound, the log fold change Tl+ flux in assay [4] was 0.15 (active); in assay [5] it was -0.0427.

Turning to `CC(=O)O[C@H]1C[C@@H]2CC[C@@H]3[C@H](CC[C@@]4(C)[C@H]3C[C@H]([N+]3(C)CCCCC3)[C@@H]4OC(C)=O)[C@@]2(C)C[C@@H]1N1CCCCC1`, the remaining NAD in assay [1] is 10 nM. Moreover, the luciferase signal in assay [2] is 52 AU. In addition, in assay [3], the z-score was 0.335. Besides, the log fold change Tl+ flux was 0.0327 in assay [4] and 0.014 in assay [5].

Consider `CCOC(=O)O[C@]1(C(=O)OCCl)CC[C@H]2[C@@H]3CCC4=CC(=O)C=C[C@]4(C)[C@H]3[C@@H](O)C[C@@]21C`, for which the values for the log fold change Tl+ flux in assay [4] and in assay [5] were -0.0169 and -0.0185, respectively.

Turning to `COC(=O)C1=C(C)NC(C)=C(C(=O)O[C@@H]2CCCN(Cc3ccccc3)C2)[C@@H]1c1cccc([N+](=O)[O-])c1`, the log fold change Tl+ flux was -0.0664 in assay [4] and -0.000881 in assay [5].

Consider `CCOC(=O)c1ncn2c1CN(C)C(=O)c1cc(F)ccc1-2`, for which, in assay [1], the remaining NAD was 10 nM. Also, the luciferase signal in assay [2] was 60 AU. Besides, the log fold change Tl+ flux in assay [4] was -0.0521; in assay [5], -0.00468.

`CN1CCC(=C2c3ccccc3CC(=O)c3sccc32)CC1`: the remaining NAD in assay [1] was 10 nM. Besides, in assay [2], the luciferase signal is 76 AU. In addition, the log fold change Tl+ flux in assay [4] is 0.0548; in assay [5] it was 0.0457.

Consider `CC1(C)S[C@@H]2[C@H](N=CN3CCCCCC3)C(=O)N2[C@H]1C(=O)O`, for which the figures for the log fold change Tl+ flux in assay [4] and in assay [5] were 0.00482 and 0.0062, respectively.

For the compound `CCOC(=O)[C@H](CCc1ccccc1)N[C@@H](C)C(=O)N1[C@H](C(=O)O)C[C@@H]2CCC[C@@H]21`, the remaining NAD in assay [1] is 10 nM. Further, in assay [2], the luciferase signal was 316 AU. The z-score in assay [3] is 2.63 and 0.46. In addition, the log fold change Tl+ flux in assay [4] is -0.0209 and 0.0487; in assay [5], -0.00638 and 0.058.

For `COc1ccc2nc(S(=O)Cc3ncc(C)c(OC)c3C)[nH]c2c1` (stereo unspecified), the remaining NAD in assay [1] is 10 nM. Also, the luciferase signal in assay [2] is 68 AU. In addition, the results for the log fold change Tl+ flux in assay [4] and in assay [5] were 0.0402 and 0.0641, respectively.

In the case of `CC(c1cc2ccccc2s1)N(O)C(N)=O` (stereo unspecified), in assay [1], the remaining NAD was 10 nM. For the same compound, the luciferase signal in assay [2] is 36 AU. The z-score in assay [3] was 0.465 and 0.63. The results for the log fold change Tl+ flux in assay [4] and in assay [5] were -0.00504 and 0.00537, respectively.

`CC(C)(C)C(O)/C=C/c1ccc2c(c1)OCO2` (stereo unspecified): the log fold change Tl+ flux is -0.0156 in assay [4] and 0.105 (active) in assay [5].

Turning to `C[C@@H]1C[C@H]2[C@@H]3CCC4=CC(=O)C=C[C@]4(C)[C@@]3(F)[C@@H](O)C[C@]2(C)[C@H]1C(=O)CO`, in assay [1], the remaining NAD was 10 nM. For the same compound, the luciferase signal in assay [2] was 32 AU. Also, the log fold change Tl+ flux in assay [4] is 0.0533; in assay [5], 0.0836.

Turning to `CC(C)NCC(O)COc1ccc(COCCOC(C)C)cc1` (stereo unspecified), in assay [1], the remaining NAD is 10 nM. Further, the luciferase signal in assay [2] was 84 AU. Besides, the z-score in assay [3] was 0.495 and 0.79 and 0.73. For the same compound, the log fold change Tl+ flux in assay [4] is 0.0667; in assay [5], 0.0784.

Take `Oc1ccc(C2CNCCc3c2cc(O)c(O)c3Cl)cc1` (stereo unspecified): the remaining NAD in assay [1] was 10 nM. The values for the log fold change Tl+ flux in assay [4] and in assay [5] were 0.0202 and -0.0465, respectively.

As for `CC(C)c1nc(CN(C)C(=O)N[C@H](C(=O)N[C@@H](Cc2ccccc2)C[C@H](O)[C@H](Cc2ccccc2)NC(=O)OCc2cncs2)C(C)C)cs1`, the remaining NAD in assay [1] was 10 nM. The log fold change Tl+ flux in assay [4] is -0.114 (active); in assay [5] it was -0.406 (active).

As for `Cc1cccc(C)c1OCC(C)N` (stereo unspecified), the remaining NAD in assay [1] was 10 nM. In addition, the luciferase signal in assay [2] is 52 AU. Besides, the z-score in assay [3] was -0.045 and 0.78 and -0.055. Further, the figures for the log fold change Tl+ flux in assay [4] and in assay [5] were -0.014 and 0.0282, respectively.

The values above are taken from PubChem BioAssay.
